Screens as filed in PubChem BioAssay.
An excerpt weighted towards active compounds, which were near 3.5% of everything screened.
GPR151 ag: activates the human receptor GPR151 | activation, % at 11.2 µM | AID 1508602 | PathHunter beta-arrestin GPR151 cells, luminescence | hit rate 1% among 650,000; in the data active means activation above about 4.9%
Target sequence (Q8TDV0 whole entry, looked up): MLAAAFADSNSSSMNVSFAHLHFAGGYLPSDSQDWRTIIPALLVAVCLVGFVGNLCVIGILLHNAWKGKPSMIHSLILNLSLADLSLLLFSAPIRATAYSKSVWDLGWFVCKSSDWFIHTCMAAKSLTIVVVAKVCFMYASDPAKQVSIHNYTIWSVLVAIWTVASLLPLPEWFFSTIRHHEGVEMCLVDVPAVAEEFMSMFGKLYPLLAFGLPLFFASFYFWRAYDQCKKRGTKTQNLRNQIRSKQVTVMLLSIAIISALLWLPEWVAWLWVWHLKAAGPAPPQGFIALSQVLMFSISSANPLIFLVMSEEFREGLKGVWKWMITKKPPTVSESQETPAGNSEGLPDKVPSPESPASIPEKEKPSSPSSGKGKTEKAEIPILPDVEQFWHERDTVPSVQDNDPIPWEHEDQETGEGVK
MITF primary: human MITF inhibition, primary screen. inhibition, % at 2.6 µM. AlphaScreen MITF homodimerization, bead proximity signal. O75030. AID 1259374. hit rate 0.91% among 650,000; in the data active means inhibition above about 50%
FBW7 act: activators of human E3 ligase FBW7. Q969H0. AID 1259310. hit rate 0.13% among 650,000. AlphaScreen FBW7–phospho-cyclin E peptide binding, activator screen. normalized activity (activation), % at 26.1 µM; in the data active means normalized activity above about 1.9%;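 further: purified mutant Fbw7 with reduced substrate affinity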
TEAD-YAP block: TEAD-YAP interaction inhibition | HEK-TIYL cells, TEAD-Gal4/YAP UAS-luciferase luminescence | inhibition, % at 9.12 µM | hit rate 1.4% among 640,000; in the data active means inhibition above about 32%
Hits are given with their value; 0 = inactive; - = not tested or not shown.

SMILES	GPR151 ag	MITF primary	FBW7 act	TEAD-YAP block
O=C(CNC(=O)c1ccccc1)NCC(=O)OCC(=O)c1ccc(Cl)c(Cl)c1	0	0	0	0
Cc1c(NC(=S)Nc2c(C)n(C)n(-c3ccccc3)c2=O)c(=O)n(-c2ccccc2)n1C	0	0	0	0
COC(=O)c1cccc2c1N[C@@H](c1ccc(C(=O)O)cc1)[C@H]1CC=C[C@@H]21	0	58.8	0	0
CCCCOC(=O)c1ccc(Nc2nc(C)c([N+](=O)[O-])c(Nc3ccc(C(=O)OCCCC)cc3)n2)cc1	0	0	0	0
COc1ccc(C2C(C#N)=C(N)N(c3ccc(C)cc3)C3=C2C(=O)CC(C)(C)C3)cc1OC (stereo unspecified)	0	0	0	54
CN1C(=O)NC(=O)/C(=C\c2ccc(-c3ccc(S(N)(=O)=O)cc3)o2)C1=O	0	0	0	0
Cc1cccc(-n2ncc3c(Nc4cccc5c4CCCC5)ncnc32)c1	0	0	0	41.6
Cc1ccc(C2=NC(=C(Cl)Cl)C(=O)N2)cc1	0	0	0	0
COc1cc(Nc2nccn3c(-c4ccc5ccccc5c4)cnc23)cc(OC)c1OC	0	0	0	54
c1ccc(Nc2nc(NCCN3CCOCC3)c3ncn(-c4ccsc4)c3n2)cc1	0	0	0	55
COC(=O)c1ccc(NC(=O)CSc2ncn[nH]2)cc1	0	0	2.4	0
CCC1CCC(C(=O)NC(C(=O)NCCc2ccc(S(N)(=O)=O)cc2)C(C)C)CC1 (stereo unspecified)	0	0	0	40
Cc1ccc2sc(-c3ccc(NC(=O)/C=C\C(=O)O)cc3)nc2c1	0	0	0	90
N[C@H](Cc1ccc(Cl)cc1)c1nc2ncc(-c3ccncc3)cc2[nH]1	0	0	0	0
Cc1ccccc1-n1nnnc1Sc1ccc([N+](=O)[O-])c2cnccc12	0	0	0	44.0
CCOc1ccccc1CN1CCN(Cc2cc(=O)c3ccccc3[nH]2)CC1CCO (stereo unspecified)	0	0	0	48
Cc1nnc(N(C(=O)c2cnccn2)c2ccccc2)s1	0	0	0	62
CCN1CCN(C(=O)C2=CC(c3ccco3)=NS(=O)(=O)N2C)CC1	0	0	0	0
Cc1nnsc1C(=O)N1CCC(c2ccccc2)C1 (stereo unspecified)	0	0	0	0
O=Cc1cc(Br)ccc1OCC(=O)Nc1ccccc1F	0	0	0	0
Cc1nc(C)n(-c2ccc(Nc3nccc(N(CCO)Cc4ccccc4)n3)cc2)n1	0	0	0	51
COc1ccc(S(=O)(=O)Oc2ccccc2NC(C)=O)c2ccccc12	0	0	0	55
Cc1ccc(-c2cc(C(=O)N3CCN(c4ccccc4)CC3)c3ccccc3n2)s1	0	0	0	48.6
Cc1ccc(C(C)C)c(OCCCCn2ccnc2)c1	0	0	0	0
Cc1ccc2c(c1)/C(=C/c1ccccc1)c1cnc(/C=C/c3ccccc3)cc1-2	0	0	0	0
SMILES	GPR151 ag	MITF primary	FBW7 act	TEAD-YAP block
O=C1CC(N2CCN(c3ccc(F)cc3)CC2)C(=O)N1 (stereo unspecified)	0	0	0	0
OCCOCCN1CCN(Cc2cccc3ccccc23)CC1	0	0	0	0
COc1ccc(-c2cc(C(=O)N/N=C(\C)c3ccc(O)cc3O)[nH]n2)cc1	0	0	0	0
O=C(Nc1ncc(S(=O)(=O)c2ccc([N+](=O)[O-])cc2)s1)C(F)F	0	0	0	0
O=C1CCCN1CCCNc1nc(Nc2cccnc2)nc2c1ncn2-c1ccsc1	0	0	0	47
CCOc1ccc(NC(=O)c2ccc(F)c(S(=O)(=O)NCc3ccccc3)c2)cc1	0	0	0	36.9
c1csc(-c2cn3nc4c(nc3n2)CCCC4)c1	0	0	0	34
Cc1cc(NC2CCCCC2)nc(NCc2ccccc2)n1	0	0	0	42.9
CCN(CC)CCCNc1nc2cc(OC)c(OC)cc2c2nc(-c3ccccc3)nn12	0	0	0	32.5
COc1ccc(-c2cc(Nc3ccc(NC(C)=O)cc3)nc(N)n2)cn1	0	0	0	0
NC1=NC(=Nc2ccc(N3CCOCC3)cc2)c2ccccc21	0	0	0	48
O=[N+]([O-])c1nn(-c2ccc3c(c2)OCCO3)n(O)c1=Nc1ccccc1	0	0	0	89
C[C@H]1CC[C@H]2C(=O)O[C@H](CO)CN2[C@@H]1c1ccc(Br)cc1	0	0	0	-
Cc1ccc(-n2ncc3c(NCCCn4ccnc4)ncnc32)cc1C	0	0	0	0
COc1cccc(Cn2c(NCc3ccco3)nc3c2c(=O)n(C)c(=O)n3C)c1	0	0	0	39.6
Cc1ccc(NC(=O)C2(S(=O)(=O)c3ccc(Cl)cc3)CC2)cc1	0	0	0	0
CCOc1ccc(-n2nnnc2-c2nc3ccccc3s2)cc1	0	0	0	42
O=C(CSc1nc2ccsc2c(=O)n1-c1ccc(F)cc1)NCCC1=CCCCC1	0	0	0	0
COc1cccc(C(C[N+](=O)[O-])c2c[nH]c3ccccc23)c1OC (stereo unspecified)	0	0	0	0
CN1CCN(c2ccc(-c3cccc(C(=O)NCc4nc5ccccc5[nH]4)c3)cc2)CC1	0	0	0	68
CCc1cnc2c(c1OC)c(=O)n(Cc1c(F)cccc1Cl)c(=O)n2C	0	0	0	0
COc1cc(Nc2nc(NCc3nc4ccccc4[nH]3)c3ncn(-c4ccsc4)c3n2)cc(OC)c1OC	0	0	0	0
O=C(COc1ccccc1Cl)N/N=C/c1ccc(F)cc1	0	0	0	0
Cc1cc2ccccc2c(=O)n1CC(=O)Nc1nc2ccccc2s1	0	0	0	0
COc1ccc2c(c1)C(C)CC(C)(C)N2C(=O)NC1CCCCC1 (stereo unspecified)	0	0	0	0
SMILES	GPR151 ag	MITF primary	FBW7 act	TEAD-YAP block
COc1cccc(CN(CCCN(C)C)C(=O)Nc2ccc(-c3cn[nH]c3)cc2)c1	0	62	0	0
CCC/C(C)=C/Cc1c(O)c2c(c(C)c1OC)COC2=O	0	0	0	66.3
COc1ccc2cc3c(N)nn(C(=O)c4cccc([N+](=O)[O-])c4)c3nc2c1	0	0	0	0
O=C(O)c1ccc2c(c1)C(=O)N(Nc1ccccc1[N+](=O)[O-])C2=O	0	0	0	48
COc1ccc(C2=CC(c3cc(OC)c(OC)c(OC)c3)n3ncnc3N2)cc1OC (stereo unspecified)	0	0	0	54
COc1ccc(Nc2nc(N)c3ccccc3n2)cc1	0	0	0	73
Cc1c(NC(=O)c2cc(-c3ccccc3)nc3ccccc23)c(=O)n(-c2ccccc2)n1C	0	0	0	33
CC(C)c1ccc(Nc2nccn3c(-c4ccoc4)cnc23)cc1	0	0	2.3	0
N/C(=N\OC(=O)c1cc(Cl)ccc1Cl)c1ccccn1	0	0	0	44
O=C1CCCN1CCCNc1nc(Nc2ccncc2)nc2c1ncn2-c1ccsc1	0	0	0	60
CCn1nc(-c2ccccn2)nc2c(=O)n(C)c(=O)nc1-2	0	0	0	97
COc1cc(OC)c(OC)cc1/C=N/NC(=O)c1c(O)c2ccccc2[nH]c1=O	0	0	0	0
